Screening results: PubChem BioAssay, several laboratories
VLA-4 inh: inhibition in human VLA-4 binding assay, primary screen, VLA-4 allosteric modulator project, MLPCN library, flow cytometry, VLA-4 expressing cells; ligand binding flow cytometry; inhibition, % (about 7 µM as worked out from the volumes in the protocol); 0.2% of 330,000 active; in the data active means inhibition above about 50%
JMJD2C inh: inhibitors of GASC-1 histone demethylase, primary screen, biochemical, fluorescence, DELFIA europium; AID 2099, 2009; 0.069% of 330,000 active; inhibition, % at 2.35 µM; GST-JMJD2C(1-420) H3K9me3 demethylation;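 active means more than half of a compound's replicate wells show inhibition beyond 50%, single wells judged on their own value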;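 further: signal counts dimethyl H3K9 product captured on neutravidin plate; 0% = median of DMSO wells and 100% = 0.3 times that DMSO median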
ABCB6 inh MLPCN: ABCB6 transporter inhibitors, primary screen, K562-ABCB6 cells, flow cytometry, MLPCN library | 0.19% of 360,000 active | K562-ABCB6 porphyrin accumulation, 1 h; hits give low values | ATP-binding cassette sub-family B member 6 (Homo sapiens), Q9NP58 | fluorescence ratio to DMSO, % at 10 µM | AID 602162, 2011;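 active means fluorescence ratio to DMSO below 75%, the collection mean minus 3 SD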;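 further: signal is porphyrin accumulated inside mitochondria; 100% equals median channel fluorescence of DMSO control wells; lower ratio means ABCB6 inhibition with less porphyrin fluorescence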
Target sequence (Q9NP58 whole entry, looked up): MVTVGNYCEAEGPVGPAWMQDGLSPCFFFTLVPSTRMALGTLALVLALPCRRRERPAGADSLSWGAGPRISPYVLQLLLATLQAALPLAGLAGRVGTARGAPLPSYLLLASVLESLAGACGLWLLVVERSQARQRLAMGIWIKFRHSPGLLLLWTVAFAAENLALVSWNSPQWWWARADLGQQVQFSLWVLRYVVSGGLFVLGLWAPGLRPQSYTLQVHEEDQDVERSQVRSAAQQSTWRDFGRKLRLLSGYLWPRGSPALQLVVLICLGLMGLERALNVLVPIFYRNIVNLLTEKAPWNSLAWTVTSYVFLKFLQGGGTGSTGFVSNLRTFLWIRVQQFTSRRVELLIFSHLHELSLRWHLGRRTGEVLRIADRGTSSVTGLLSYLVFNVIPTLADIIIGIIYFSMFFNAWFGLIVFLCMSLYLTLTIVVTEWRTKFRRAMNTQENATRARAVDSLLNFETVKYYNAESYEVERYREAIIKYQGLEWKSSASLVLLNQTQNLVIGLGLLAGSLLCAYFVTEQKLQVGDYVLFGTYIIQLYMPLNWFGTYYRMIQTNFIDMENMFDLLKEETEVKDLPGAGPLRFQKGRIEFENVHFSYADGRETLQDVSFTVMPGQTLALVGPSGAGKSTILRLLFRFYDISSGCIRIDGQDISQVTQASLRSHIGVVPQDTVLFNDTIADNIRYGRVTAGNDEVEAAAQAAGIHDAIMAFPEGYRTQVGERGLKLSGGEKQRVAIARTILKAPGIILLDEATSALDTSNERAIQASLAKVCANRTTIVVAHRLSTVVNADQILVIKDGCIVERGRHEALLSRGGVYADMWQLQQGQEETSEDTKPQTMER
PolyA inh: polyadenylation inhibitors in yeast reporter cells, primary screen, luminescence, S. cerevisiae | S. cerevisiae SKY197-pL101 polyadenylation reporter, beta-gal luminescence; efflux-impaired pdr1/pdr3 knockout yeast; score 100 = 6 SD above DMSO | 0.02% of 300,000 active | activity score, % at 12 µM;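 active means lowest replicate activity score at least 50, where 100 means six control SD above control mean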;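 further: yeast exposed to compound for 9 h at 30 °C; higher score means more reporter readthrough which indicates perturbed polyadenylation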
ABCB6 inh CP1: ABCB6 transporter inhibitors, confirmation, K562-ABCB6 cells, flow cytometry, cherry pick 1; shares compounds with ABCB6 inh MLPCN; AID 602430, 2012; 700 tested, under 10 active; ratio response (% of DMSO), % at 10 µM; K562-ABCB6 porphyrin accumulation, 1 h; hits give low values;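 active means repeat-averaged ratio response below 75% of DMSO, the collection mean minus 3 SD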;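 further: median porphyrin fluorescence at 575 nm with 488 nm excitation from mitochondria; lower ratio means less porphyrin signal so ABCB6 inhibition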
The depositor's hits bear a star; i = inactive; ? = inconclusive; . = not tested or not shown. Most compounds without a hit are left out; they make up all but 0.44% or so of the library.

SMILES	VLA-4 inh	JMJD2C inh	ABCB6 inh MLPCN	PolyA inh	ABCB6 inh CP1
O=C(O)CC/C(=C\c1ccc(Cl)c([N+](=O)[O-])c1)c1nc2ccccc2s1	13	4	72*	-7	101
O=C(CSc1nnnn1-c1cccc(Cl)c1)Nc1ccc2c(c1)CCC2	19	3	.	13	.
CCOC(=O)c1ccc(N2C(=O)Cc3ccccc3C2=O)cc1	-2	0	95	11	.
O=C(COC(=O)CCCC1=NS(=O)(=O)c2ccccc2N1)Nc1ccccc1	-2	6	98	4	99
CCCCOCCCNCc1cccn1CCN1CCOCC1	1	-27	66*	11	100
Cc1ccc(NC(=O)/C=C/C(=O)O)c([N+](=O)[O-])c1	-5	3	95	-7	.
CC(=O)c1ccc(OC(C)C)c(CC(C(N)=O)C(N)=O)c1	8	0	99	8	.
O=C(C(=O)N1CCOCC1)c1cn(CC(=O)N2CCCCC2)c2ccccc12	4	-2	92	?	.
O=C(O)CC1(CC(=O)NCc2cccc(Cl)c2)CCCCC1	11	-6	101	24	.
COc1cc(C2CC(=O)Oc3c(C(CCN4CCN(c5ccccc5)CC4)c4ccc(N(C)C)cc4)c(OC)cc(OC)c32)cc(OC)c1OC (stereo not drawn)	-4	4	96	-8	.
CCCC1(C(=O)OCC)NC(c2ccc(N(C)C)cc2)C2C(=O)N(c3ccccc3)C(=O)C21 (stereo not drawn)	-11	6	101	11	.
COc1ccc(C(=O)Nc2ccccc2N2CCOCC2)cc1S(=O)(=O)N1CCOCC1	-18	4	97	.	.
CCN(CC)S(=O)(=O)c1cccc(-n2c(O)c(C=Nc3ccccc3C(=O)O)c3ccccc3c2=O)c1	5	1	74*	5	83
CC(C(=O)NCC1(c2ccccc2)CCCC1)N1CCOCC1 (stereo not drawn)	6	5	60*	2	102
CSc1ccc(CN2C(=O)C(F)(F)Oc3c(C(C)=O)cccc32)cc1	.	.	74*	.	101
O=C(COc1ccccc1)N1CCN(C(=O)COc2ccccc2)CC1	4	6	68*	-4	99
CCOC(=O)CC(=O)CSc1ccc2nnc(-c3ccc(C)cc3)n2n1	3	6	190	7	.
O=C1N(CCCCN2C(=O)C3(OCCO3)c3ccccc32)c2ccccc2C12OCCO2	-13	39	104	9	.
CCSc1nc(C)c(C)c(=O)[nH]1	.	.	72*	-7	98
CC(NC(=O)COc1ccc(/C=N/NS(=O)(=O)c2ccccc2)cc1)c1ccccc1 (stereo not drawn)	17	-7	69*	1	99
CCCNC(=O)C1(C)CCN(C(=O)c2cc(C)nn2C(C)(C)C)C1 (stereo not drawn)	.	.	82	.	.
Clc1ccc(Cl)c(OCCN2CCCC2)c1	3	6	49*	2	105
COc1ccc(NC(=O)C2CCN(C(=O)c3ccccc3)CC2)cc1OC	4	-2	100	16	.
Cc1nn(CCC#N)c(N)c1C1(O)C(=O)Nc2c(Cl)cc(Cl)cc21 (stereo not drawn)	-6	-13	13*	-4	96
COC(=O)/C(=N\OCc1ccc(C#N)cc1)c1c(C)nn(C)c1C	11	-4	95	-17	.
SMILES	VLA-4 inh	JMJD2C inh	ABCB6 inh MLPCN	PolyA inh	ABCB6 inh CP1
Cc1ccc(Nc2nc(-c3cccnc3)nc3ccccc23)cc1	5	-5	71*	-30	98
O=C(Cn1nnc2ccccc2c1=O)Nc1ccc(S(=O)(=O)N2CCOCC2)cc1	5	2	94	0	.
Cc1cc(C)nc(NS(=O)(=O)c2cccs2)c1	3	-4	69*	13	97
CCOC(=O)c1cccc(NC(=O)CCc2nnc3ccc(N4CCN(C)CC4)nn23)c1	-9	-18	97	4	.
COc1cc(C(C)=O)ccc1OCC(O)CNCC(O)c1ccccc1 (stereo not drawn)	0	0	99	5	.
S=c1[nH]nc(Cn2c(-c3ccccn3)nc3ccccc32)n1-c1ccc2c(c1)OCCO2	-2	14	98	12	.
O=C(c1cccs1)N1CCC(c2nc3c(nnn3Cc3ccccc3Cl)c(=O)[nH]2)CC1	-5	2	99	6	100
Cn1c(CN2CCCC2)c(C#N)c2ccccc21	i	4	91	10	.
O=C(Nc1cccc(OC(F)(F)F)c1)C1Cc2c(-c3ccc4c(c3)OCO4)ccnc2O1 (stereo not drawn)	.	.	101	.	99
CC(C)C(N)c1csc(Nc2ccc(C(F)(F)F)cn2)n1 (stereo not drawn)	.	.	103	.	.
CCS(=O)(=O)C1=NN2C(=N)/C(=C\c3ccc(OCCOc4cccc(OC)c4)c(OC)c3)C(=O)N=C2S1	-1	-9	104	-19	.
COc1ccc([N+](=O)[O-])cc1NC(=O)C1CCCO1 (stereo not drawn)	3	-4	71*	-6	101
CCn1nc(C(=O)O)c(=O)c2cc3c(cc21)OCO3	-1	-5	71*	0	99
CCN1CCN(C(=O)CCc2nnc3ccc(N4CCC5(CC4)OCCO5)nn23)CC1	-5	18	95	7	102
CSc1ccccc1C(=O)Nc1cc(C)cc(C)c1	3	1	144	-4	.
COc1ccc2c(c1)OC[C@H]1[C@H]2N2C(=O)CN(Cc3ccc(Cl)cc3)C(=O)[C@@]2(C)[C@H]1c1ccccc1	14	-1	98	.	.
COc1ccc(-n2c(COc3ccccc3)nnc2SCc2ccc(C#N)cc2)cc1	4	-13	51*	-19	99
COc1ccc(C(=O)C2CCCN(C(=O)c3cccs3)C2)cc1F (stereo not drawn)	-3	-10	71*	-15	99
O=C1c2ccccc2C(=O)N1CCc1csc(-c2cccc(F)c2)n1	-2	2	72*	-26	98
Cc1ccc(C)c(CSC2=NCCN2C(=O)Cc2ccc([N+](=O)[O-])cc2)c1	6	-2	102	-14	.
O=C(O)CNC(=O)C1COc2ccccc2O1 (stereo not drawn)	12	-5	100	-3	.
